Screens (PubChem)
A selection: hits, their analogues and other compounds. The true share with any hit is near 0.77%.
HSV augment: HSV replication enhancement. HSV replication augmentation in cells, fold increase. maximum fold increase. hit rate 0.005% among 220,000. AID 1956; in the data active means maximum fold increase above about 1.5; tested in PC3 cells
TNF death inh: blocks TNF-alpha induced death of Jurkat FADD-/- cells | Jurkat FADD-/- TNF necroptosis rescue, ATP luminescence, 24 h; 0 = TNF only, 100 = no-TNF cells | activation (protection from cell death), % at 10 µM | hit rate 0.068% among 220,000;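 active means activation, meaning protection from cell death, of at least 50% relative to plate controls; inactive means activation below 50%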;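 further: necroptosis triggered by 40 ng/mL TNF-alpha added together with compound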
m-calpain inh: inhibitors of pig calpain II; AID 1236; purified calpain II, fluorogenic peptide substrate, 30 min; inhibition, % at 16 µM; hit rate 0.37% among 220,000;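 active means inhibition above about 50%, limit read from the data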
zVAD death inh: L929 zVAD cell death inhibition. viability rescue, % at 10 µM. hit rate 0.38% among 220,000. L929 zVAD necroptosis rescue, ATP luminescence, 24 h; with zVAD 60 µM. AID 1377;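 active means activation, scaled between plate controls, above about 75%, limit read from the data; inactive means activation under that limit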
Numbers stand for hits; ! = not confirmed by another sample.

Results for CC1CC(C)CN(C(=O)CSc2nnc(-c3ccc(Cl)cc3)o2)C1 (stereo unspecified) ?
HSV augment: inactive; TNF death inh: inactive; m-calpain inh: inactive; zVAD death inh: 83

Results for CCc1cc2c(=O)c(-c3nc(C)cs3)coc2cc1OC(C)C(=O)NCCO (stereo unspecified) ?
HSV augment: inactive; TNF death inh: inactive; m-calpain inh: 55; zVAD death inh: inactive

Results for CC1CCc2nc(NC(=O)Cc3cccs3)sc2C1 (stereo unspecified) ?
HSV augment: inactive; TNF death inh: inactive; m-calpain inh: inactive; zVAD death inh: inactive

How did CN(C(=O)N1CCN(S(=O)(=O)c2ccccc2)CC1)c1ccccc1 do in these assays?
HSV augment: inactive; TNF death inh: inactive; m-calpain inh: inactive; zVAD death inh: inactive

How did Cc1cccc(S(=O)(=O)Nc2cccc3c2C(=O)c2ccccc2-3)c1 do in these assays?
HSV augment: 4.08; TNF death inh: inactive; m-calpain inh: inactive; zVAD death inh: inactive

Results for NS(=O)(=O)c1ccc(CCn2c(=S)[nH]c3ccc(F)cc3c2=O)cc1 ?
HSV augment: inactive; TNF death inh: inactive; m-calpain inh: inactive; zVAD death inh: inactive

How did CCC(C)/C(C)=N/NC(=O)CSc1nc2ccccc2[nH]1 (stereo unspecified) do in these assays?
HSV augment: inactive; TNF death inh: inactive; m-calpain inh: inactive; zVAD death inh: inactive

How did COCCNC(=S)N1CCCC(CO)C1 (stereo unspecified) do in these assays?
HSV augment: inactive; TNF death inh: inactive; m-calpain inh: inactive; zVAD death inh: inactive

How did CC(C)Nc1nnc(Sc2ccc(Cl)cc2[N+](=O)[O-])s1 do in these assays?
TNF death inh: inactive; m-calpain inh: 71; zVAD death inh: inactive

What do the screens show for `CCOC(=O)Cn1c(=O)cc(C)c2cccc(C)c21`?
HSV augment: inactive; TNF death inh: inactive; m-calpain inh: 73; zVAD death inh: inactive

What do the screens show for `O=C(Nc1nc(-c2ccc3c(c2)OCO3)cs1)C1CC1`?
HSV augment: inactive; TNF death inh: inactive; m-calpain inh: inactive; zVAD death inh: 75.9

Results for Cc1ccc(N2CC(C(=O)Nc3ccc(C)c(S(=O)(=O)N(C)C)c3)CC2=O)cc1 (stereo unspecified) ?
HSV augment: inactive; TNF death inh: inactive; m-calpain inh: inactive; zVAD death inh: inactive

What do the screens show for `CC(C)c1ccc(/C=C/c2ccc(=O)n(C)n2)cc1`?
HSV augment: inactive; TNF death inh: inactive; m-calpain inh: inactive; zVAD death inh: inactive

What do the screens show for `O=C(NC1CC2CCCC(C1)N2C(=O)Nc1ccc(Cl)c(C(F)(F)F)c1)C1CC1` (stereo unspecified)?
HSV augment: inactive; TNF death inh: inactive; m-calpain inh: inactive; zVAD death inh: inactive

Results for Cn1nc(C(F)(F)F)c2cc(NC(=O)OCc3ccc(C(C)(C)C)cc3)sc21 ?
TNF death inh: inactive; m-calpain inh: inactive; zVAD death inh: inactive

Results for Cn1nc(C(F)(F)F)c2cc(NC(=O)OCc3ccc(F)cc3)sc21 ?
HSV augment: inactive; TNF death inh: inactive; m-calpain inh: 90; zVAD death inh: inactive

What do the screens show for `Cc1ccc2c(CC(=O)Nc3cccc(S(=O)(=O)N4CCOCC4)c3)coc2c1`?
HSV augment: inactive; TNF death inh: inactive; m-calpain inh: 51; zVAD death inh: inactive

How did CCOc1ccc(NC(=S)N(C)C)cc1 do in these assays?
HSV augment: inactive; TNF death inh: inactive; m-calpain inh: inactive; zVAD death inh: inactive

Results for CCCCC(=O)N/N=C(/C)C1=C(C)C(C)(C)OC1=O ?
HSV augment: inactive; TNF death inh: inactive; m-calpain inh: inactive; zVAD death inh: inactive

Results for Cc1cc(C)n2nc(SCc3nnc(SCc4ccccc4Cl)s3)nc2n1 ?
HSV augment: inactive; TNF death inh: inactive; m-calpain inh: 50; zVAD death inh: inactive

How did Cn1nnnc1SCc1ccccc1F do in these assays?
HSV augment: inactive; TNF death inh: inactive; m-calpain inh: inactive; zVAD death inh: 76.7

What do the screens show for `CCOc1ccccc1NC(=O)CCCn1cc([N+](=O)[O-])cn1`?
HSV augment: inactive; TNF death inh: inactive; m-calpain inh: inactive; zVAD death inh: inactive

How did COc1ccc(C(=O)N2c3cc4c(cc3C(C)=CC2(C)C)OCO4)cc1 do in these assays?
HSV augment: inactive; TNF death inh: inactive; m-calpain inh: 52.2; zVAD death inh: inactive

How did CCOC(=O)Cn1c(C)cc(=O)c2cccc(C)c21 do in these assays?
HSV augment: inactive; TNF death inh: inactive; m-calpain inh: inactive; zVAD death inh: inactive

How did O=c1c2c(-c3ccccc3)csc2ncn1/N=C/c1ccc(O)c([N+](=O)[O-])c1 do in these assays?
HSV augment: inactive; TNF death inh: inactive; m-calpain inh: 56; zVAD death inh: inactive

What do the screens show for `COc1ccc(C2=Nn3c(nnc3-c3ccco3)SC2)cc1`?
HSV augment: inactive; TNF death inh: inactive; m-calpain inh: 51; zVAD death inh: inactive

What do the screens show for `CCCCCCCCCCCCCCCCn1cc[n+](C)c1`?
HSV augment: inactive; TNF death inh: inactive; m-calpain inh: 54!; zVAD death inh: inactive
